In PubChem BioAssay (NCATS):
Results filed as inconclusive are left out. Entries that show only a call come without a potency. Values without a mark were called inactive. Calls of active or inactive are those of the source. Calls follow the shape of the dose curve; as a rule, active = well fitted curve in the direction sought with a large enough effect; inconclusive = small, poorly fitted or top-dose-only effect, or another doubt; inactive = no such curve, though single readings can be large; an effect the other way counts as inactive or inconclusive.

Tests used:
[1] = target: Rap guanine nucleotide exchange factor 3 (Homo sapiens) (UniProt O95398); experiment: Confirmatory qHTS for antagonist of cAMP-regulated guanine nucleotide exchange factor 3 (EPAC1) (AID 1645880); also: nearly all actives have a fitted effect of over 55% in size; also: potency is read from the fitted curve at half-maximal effect
Outline: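 Released BODIPY-GDP fluoresces less than Rap1-bound BODIPY-GDP; the signal is followed at 480/540 nm at 5-min intervals over 30 min, after 5 min at room temperature. Reactions contain 100 nM EPAC1, 250 nM RAP1B-BODIPY-GDP and 50 uM GDP; results are normalized to ATA and DMSO.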

[2] = target: Rap guanine nucleotide exchange factor 3 (Homo sapiens) (UniProt O95398); experiment: Confirmatory qHTS for agonist of cAMP-regulated guanine nucleotide exchange factor 3 (EPAC1) (AID 1645881);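 also: EPAC1 catalysed release of BODIPY-GDP from Rap1B seen as fluorescence loss; nearly all actives have a fitted effect of over 75% in size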
[3] = target: Rap guanine nucleotide exchange factor 4 (Homo sapiens) (UniProt Q8WZA2); experiment: Confirmatory qHTS for agonist of cAMP-regulated guanine nucleotide exchange factor 4 (EPAC2) (AID 1645884);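 also: nucleotide exchange releases bodipy-GDP from Rap1 and this lowers its fluorescence; nearly all actives have a fitted effect of over 65% in size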
[4] = target: Rap guanine nucleotide exchange factor 4 (Homo sapiens) (UniProt Q8WZA2); experiment: Confirmatory qHTS for antagonist of cAMP-regulated guanine nucleotide exchange factor 4 (EPAC2) (AID 1645885); also: nearly all actives have a fitted effect of over 25% in size

Chain of Rap guanine nucleotide exchange factor 4 (Homo sapiens) (Q8WZA2 whole entry, looked up): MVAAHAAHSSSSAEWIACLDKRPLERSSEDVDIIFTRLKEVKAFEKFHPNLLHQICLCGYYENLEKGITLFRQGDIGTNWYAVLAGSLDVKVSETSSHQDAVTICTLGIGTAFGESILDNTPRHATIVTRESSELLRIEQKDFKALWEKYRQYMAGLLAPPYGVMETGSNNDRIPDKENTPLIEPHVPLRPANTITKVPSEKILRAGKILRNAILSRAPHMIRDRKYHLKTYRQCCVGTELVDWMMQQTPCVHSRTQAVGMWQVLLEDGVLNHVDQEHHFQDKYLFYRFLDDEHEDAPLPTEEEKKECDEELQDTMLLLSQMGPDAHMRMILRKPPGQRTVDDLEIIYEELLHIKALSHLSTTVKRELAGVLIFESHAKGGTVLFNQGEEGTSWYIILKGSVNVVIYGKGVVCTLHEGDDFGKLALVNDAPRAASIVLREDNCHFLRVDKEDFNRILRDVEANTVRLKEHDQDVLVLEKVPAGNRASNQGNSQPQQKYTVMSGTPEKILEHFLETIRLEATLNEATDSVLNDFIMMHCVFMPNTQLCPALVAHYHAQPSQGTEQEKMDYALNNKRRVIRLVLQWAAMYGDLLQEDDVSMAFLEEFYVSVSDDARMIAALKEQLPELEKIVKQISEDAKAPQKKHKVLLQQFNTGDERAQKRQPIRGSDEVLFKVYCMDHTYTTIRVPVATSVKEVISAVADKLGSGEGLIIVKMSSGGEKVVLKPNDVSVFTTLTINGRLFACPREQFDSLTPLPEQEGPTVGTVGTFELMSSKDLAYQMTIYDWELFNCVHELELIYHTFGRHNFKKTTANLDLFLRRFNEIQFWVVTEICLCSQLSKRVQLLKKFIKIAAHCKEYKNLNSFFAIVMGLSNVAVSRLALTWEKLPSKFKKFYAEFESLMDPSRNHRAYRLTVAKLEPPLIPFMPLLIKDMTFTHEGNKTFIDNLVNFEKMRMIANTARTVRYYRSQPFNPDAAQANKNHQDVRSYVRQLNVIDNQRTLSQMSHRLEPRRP
Chain of Rap guanine nucleotide exchange factor 3 (Homo sapiens) (O95398 whole entry, looked up): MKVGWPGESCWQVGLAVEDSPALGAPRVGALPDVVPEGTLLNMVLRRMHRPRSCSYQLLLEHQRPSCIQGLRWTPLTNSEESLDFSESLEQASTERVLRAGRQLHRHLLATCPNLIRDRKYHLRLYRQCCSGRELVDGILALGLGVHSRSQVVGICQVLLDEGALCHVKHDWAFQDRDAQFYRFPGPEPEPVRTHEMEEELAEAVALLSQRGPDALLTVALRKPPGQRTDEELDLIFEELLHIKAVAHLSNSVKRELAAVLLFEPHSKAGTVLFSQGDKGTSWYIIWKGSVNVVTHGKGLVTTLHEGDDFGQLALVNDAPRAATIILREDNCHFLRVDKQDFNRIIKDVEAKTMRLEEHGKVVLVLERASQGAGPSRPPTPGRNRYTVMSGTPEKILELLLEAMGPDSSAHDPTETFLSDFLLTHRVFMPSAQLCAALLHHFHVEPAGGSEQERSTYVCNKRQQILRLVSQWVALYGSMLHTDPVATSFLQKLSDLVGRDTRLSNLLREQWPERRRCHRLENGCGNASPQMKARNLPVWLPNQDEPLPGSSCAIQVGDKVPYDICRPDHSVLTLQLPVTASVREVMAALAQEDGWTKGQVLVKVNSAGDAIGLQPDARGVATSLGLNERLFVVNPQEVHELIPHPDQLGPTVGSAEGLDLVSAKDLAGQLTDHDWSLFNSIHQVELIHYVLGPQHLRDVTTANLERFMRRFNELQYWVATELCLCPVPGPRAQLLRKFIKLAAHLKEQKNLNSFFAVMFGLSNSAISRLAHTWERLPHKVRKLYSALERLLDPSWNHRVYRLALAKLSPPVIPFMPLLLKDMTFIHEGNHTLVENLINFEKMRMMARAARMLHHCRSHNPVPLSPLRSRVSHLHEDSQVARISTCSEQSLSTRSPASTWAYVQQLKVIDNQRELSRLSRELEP

SMILES	Potency [1]	Potency [2]	Potency [3]	activation [3]	Potency [4]
COCCN(CCOC)c1nc(-c2ccccc2)nc2ccccc12	inactive	inactive	inactive	–	–
COc1cc(OC)c2c(-c3ccccc3)cc(=O)oc2c1	inactive	inactive	–	5.59% [at 17.1 µM, percent relative to cAMP agonist control]	–
C/C=C(\C)C(=O)OC1C(OC(=O)C2(C)OC2C)c2cc3ccc(=O)oc3cc2OC1(C)C (configuration not stated)	inactive	inactive	inactive	–	–
Cc1ccc2c(/C=C/c3c[nH]c4ccccc34)ccnc2c1C	inactive	inactive	inactive	–	–
CCCCOC(=O)Nc1ccc(S(=O)(=O)Nc2nccs2)cc1	inactive	inactive	inactive	–	–
CN1CC(O)C2=CC(=O)C(=O)C=C21 (configuration not stated)	2.8 µM (active)	inactive	inactive	–	–
COC(=O)c1cc(Br)c(=O)n(CCC2=CCCCC2)c1	inactive	inactive	–	0% [at 17.1 µM, percent relative to cAMP agonist control]	–
C=CCOc1ccc(Br)cc1/C=C1/SC(=Nc2ccc(C(=O)O)cc2)NC1=O	30.1 µM (active)	inactive	inactive	–	–
CCOC(=O)c1ccc(N2C(=O)c3n[nH]c(-c4ccco4)c3C2c2ccccc2OC)cc1 (configuration not stated)	75.7 µM (active)	inactive	inactive	–	inactive
Fc1ccccc1N1CCN(c2ncnc3onc(-c4ccc(Cl)cc4)c23)CC1	inactive	inactive	inactive	–	inactive
C(=C\c1ccnc2ccccc12)/c1ccc2ccccc2n1	inactive	inactive	inactive	–	–
Cc1[nH]c2ccccc2c1/C=C/c1ccnc2ccccc12	inactive	inactive	inactive	–	inactive
COc1ccc(C2CN=NC23CCc2ccccc2C3=O)cc1 (configuration not stated)	inactive	inactive	inactive	–	–
Cc1cccc(N(C(=O)c2csnn2)C(C(=O)NCc2ccccc2)c2cccs2)c1 (configuration not stated)	inactive	inactive	inactive	–	–
CN(CCc1ccccc1)C(=O)c1cc(COc2cccc(C(F)(F)F)c2)on1	inactive	inactive	inactive	–	–
Cc1ccc(S(=O)(=O)N2[C@@H](c3ccc(C(C)(C)C)cc3)C(C(=O)O)=CC[C@H]2c2ccc(C(C)C)cc2)cc1	19 µM (active)	inactive	inactive	–	inactive
Cc1nc2ccccc2c(=O)n1/N=C/c1ccccc1O	35.5 µM (active)	inactive	–	1.94% [at 17.1 µM, percent relative to cAMP agonist control]	inactive
Cc1ccc(S(=O)(=O)N2[C@@H](c3cccc(Cl)c3)C(C(=O)O)=CC[C@H]2c2ccc(C(C)C)cc2)cc1	67.5 µM (active)	inactive	inactive	–	–
Cc1cnc2ccccc2c1/C=C/c1ccc(N(C)C)cc1	inactive	inactive	inactive	–	–

SMILES	Potency [1]	Potency [2]	Potency [3]	activation [3]	Potency [4]
COc1ccc(C(=O)c2ccc(Br)cc2)c2ccccc12	inactive	inactive	inactive	–	–
Cc1cc(C(=O)NCc2nc(-c3cccc(NC(=O)c4ccccc4)c3)oc2C)nc(C)n1	inactive	inactive	inactive	–	–
COc1cccc(CN(C)C(=O)c2cnn(-c3ncc4c(n3)-c3ccccc3CCC4)c2C)c1	inactive	inactive	inactive	–	–
COc1cc(-c2noc(C)c2-c2ccc3[nH]ccc3c2)cc(OC)c1OC	inactive	inactive	inactive	–	–
Cc1[nH]c2ccccc2c1/C=C/c1ccc2ccccc2n1	inactive	inactive	inactive	–	–
Cc1cc(C)c2nccc(/C=C/c3ccc(N(C)C)cc3)c2c1	inactive	inactive	inactive	–	–
C[C@@H]1CCC(=O)N(CC[C@H](Oc2ccccc2)c2ccccc2)CC1	inactive	inactive	inactive	–	–
COc1cccc(OC)c1NC(=O)c1ccc(-c2cc(Cl)ccc2Cl)o1	inactive	inactive	inactive	–	inactive
CC(C)(C)[C@H]1CCC(=O)N([C@H](CN=[N+]=[N-])Cc2ccccc2)CC1	inactive	inactive	inactive	–	–
C=CCn1c(N)c(S(=O)(=O)c2cccs2)c2nc3ccccc3nc21	33.8 µM (active)	inactive	inactive	–	–
CCc1ccc([C@@H]2CC=C(C(=O)O)[C@H](c3ccc(Br)cc3)N2S(=O)(=O)c2ccc(C)cc2)cc1	17.8 µM (active)	inactive	–	-5.28% [at 17.1 µM, percent relative to cAMP agonist control]	–
Cc1ccc2c(/C=C/c3ccc(N(C)C)cc3)ccnc2c1C	inactive	inactive	inactive	–	–
Cn1cc(/C=C/c2ccc3ccccc3n2)c2ccccc21	inactive	inactive	inactive	–	–
O=c1c2ccccc2oc2ccc(Oc3ccccc3)cc12	inactive	inactive	inactive	–	–
Cc1cc(/C=C/c2ccnc3ccccc23)ccc1N(C)C	inactive	inactive	inactive	–	–
Cc1ccc(C2SCC(=O)N2Cc2ccccc2)cc1 (configuration not stated)	inactive	inactive	inactive	–	–
CCOC(=O)C1CCCN(C(=O)c2cnn(-c3nccc(-c4cc(C)sc4C)n3)c2C)C1 (configuration not stated)	inactive	inactive	inactive	–	–
Cc1cc(C)cc(NC(=O)c2sc3nc(-c4ccccc4)cn3c2C)c1	inactive	inactive	inactive	–	–
